IL1B secr inh: inhibitors of inflammasome signaling (IL-1 beta secretion); THP-1 LPS/ATP IL-1B secretion, AlphaLISA, 16 h; stronger effect = lower value; activity change, % at 57.5 µM; 360,000 compounds, 4.7% hits; in the data active means activity change below about -50%; inconclusive means mostly about -30% to -49%
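THP-1 cells pretreated 1 hr with compounds (up to 57.5 uM final), then stimulated with LPS (250 ng/mL final) plus ATP (1.25 mM final); secreted IL-1B measured by AlphaLISA after 16 hr, decreased signal indicating inhibition.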
DT40 TDP1 CPT: DT40-hTDP1 cell growth loss with CPT | chicken DT40 Tdp1-/-;hTDP1 cells + 20 nM CPT, ATP luminescence, 48 h | Potency, µM (series often up to 46.2 µM), for the others: at the highest dose activity change, negative = growth inhibition, actives largely listed as inhibitors | 420,000 compounds, 12% hits | AID 686979; further: potency means the concentration at half of the fitted maximal effect; nearly all actives have a fitted effect of over 55% in size
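Chicken DT40 Tdp1-/- cells stably complemented with human TDP1 were seeded at 400 cells/well in medium containing 20 nM camptothecin, exposed to pin-transferred compounds, and grown at 37 °C for at least 48 hr. Viability was read as ATP luminescence.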
HT1080 IDH1KD tx: HT-1080 IDH1 knockdown cell toxicity (counter line) | HT-1080 IDH1 knockdown viability, ATP luminescence, 48 h | Potency, µM (titrated, usually from 46.1 µM), inactives show top-dose activity, negative = toxicity, usual class: cytotoxic | 360,000 compounds, 2% hits;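 further: potency means the concentration at half of the fitted maximal effect; 0% = DMSO wells and -100% = cell-free medium wells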
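% activity derives from luminescence (CellTiter-Glo), normalised to DMSO and no-cell wells. HT-1080-IDH1KD cells, 750/well, had 48 h compound exposure at 37 °C.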
HT1080NT lethal: kills 2HG-producing HT-1080-NT fibrosarcoma cells. HT-1080-NT fibrosarcoma viability, CellTiter-Glo ATP luminescence, 48 h. Potency, µM (top dose mostly 46.1 µM), for inactives: top-dose activity, negative = less viability, actives largely listed as cytotoxic. 360,000 compounds, 1.6% hits. AID 686970;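 further: NT is the 2HG producing partner of a matched IDH1 knockdown line; potency means the concentration at half of the fitted maximal effect; 0% = DMSO-treated cells and -100% = media-only wells without cells; nearly all actives have a fitted effect of over 55% in size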
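HT-1080-NT fibrosarcoma cells (2HG-overproducing), 750 cells/well in RPMI with 5% FBS, dosed after 2 h and incubated 48 h at 37C. CellTiter-Glo luminescence normalized to DMSO and no-cell wells; concentration-response curves fitted and classed.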
TDP1 cell noCPT: qHTS for Inhibitors of human tyrosyl-DNA phosphodiesterase 1 (TDP1): qHTS in cells in absence of CPT. AID 686978, 2013. Potency, µM (top dose mostly 46.2 µM), without a hit: top-dose activity change, negative = growth inhibition, usual class: inhibitors. DT40 Tdp1-/- hTDP1 cells, no CPT, ATP luminescence, 48 h. 420,000 compounds, 15% hits; further: potency means the concentration at half of the fitted maximal effect; nearly all actives have a fitted effect of over 55% in size
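Readout: luminescence from CellTiter-Glo after 30 min in the dark at RT. Cells: DT40 Tdp1-/- with stable hTDP1, 400/well. Exposure: compounds alone, ≥48 hr, 37 °C.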
* = called active by the depositor; i = inactive; ? = inconclusive; nt = no result shown; [ ] = another dose, or the depositor's remark. Rows were chosen to be rich in hits. Some 19% of all compounds tested hit in one or more screens of this group. Unless noted, the call rests on the fitted dose curve; in most records, active means well fitted curve in the direction sought with a large enough effect; inconclusive means small, poorly fitted or top-dose-only effect, or another doubt; inactive means no such curve, though single readings can be large; an effect the other way counts as inactive or inconclusive. Unless noted, on the % scale 0 is the no-effect control and ±100 the full control effect.

SMILES	IL1B secr inh	DT40 TDP1 CPT	HT1080 IDH1KD tx	HT1080NT lethal	TDP1 cell noCPT
O=C1c2ccccc2C(=O)c2c(NCc3cccnc3)cccc21	-12	?	16%	20%	?
CCOC(=O)Cc1csc(NC(=O)COc2ccc(C)cc2)n1	3	?	4%	6%	?
CCc1nc(SCC(=O)Nc2ccc(OC)cc2[N+](=O)[O-])n[nH]1	0	-19%	-1%	7%	-4%
CCC(Sc1nnc(C)c(=O)[nH]1)C(=O)Nc1cccc2ccccc12 (centres undefined)	11	-6%	-1%	-1%	?
COc1ccccc1N1CCN(C(=O)CSc2nc3ccccc3nc2N2CCCCC2)CC1	-10	?	-11%	1%	?
CCCCC(=Nc1ccccc1OC)C1=C(O)CC(c2ccccc2)CC1=O (centres undefined)	12	-13%	6%	13%	-29%
Cc1ccc(-n2cc(C(=O)OCc3ccc(F)c(F)c3)c3ccccc3c2=O)cc1	nt	-20%	nt	nt	?
Cc1nn(C)cc1S(=O)(=O)N1CCN(c2ccccc2F)CC1	i	-19%	-1%	-5%	-22%
CCC(CC)C(=O)Nc1nnc(SCC(=O)N2CCN(c3ccccc3OC)CC2)s1	-15	21µM*	-9%	-11%	21µM*
COc1ccc(-c2nc3cc(NC(=O)c4cc5ccccc5o4)ccc3o2)cc1	nt	?	nt	nt	16µM*
COc1ccc(-c2nnc3n(CCc4ccccc4)c(=O)c4ccccc4n23)cc1OC	?	?	2%	4%	23µM*
CN(CC(=O)Nc1ccc(F)cc1)C(=O)c1cccc(S(=O)(=O)N2CCN(c3ccc(F)cc3)CC2)c1	-16	15µM*	?	-15%	13µM*
Cc1ccc(C)c2sc(N3CCN(C(=O)c4ccc([N+](=O)[O-])o4)CC3)nc12	-103*	8.2µM*	?	?	?
Cc1ccc2c(cnn2C(=O)CCCC(=O)NCc2ccc(Cl)cc2)c1	-5	23µM*	?	?	?
OC(C[n+]1c(Cl)ccc2ccccc21)c1ccccc1 (centres undefined)	nt	8.9µM*	nt	nt	?
CCOc1ccc2nc(N3CCCC(C(=O)NCCc4ccc(C)cc4)C3)sc2c1 (centres undefined)	nt	12µM*	nt	nt	15µM*
Cc1cccc(N2CCN(CCNC(=O)C3COc4ccccc4C3)CC2)c1C (centres undefined)	nt	?	nt	nt	23µM*
O=C(Nc1ccc(F)c(F)c1)C1CCN(S(=O)(=O)c2cccs2)CC1	?	?	8%	3%	?
O=c1[nH]c2cccnc2n1-c1cccc([N+](=O)[O-])c1	34	1%	0%	2%	-18%
CCCNC(=O)C1(C)CCN(Cc2cc(C(F)(F)F)ccc2Cl)C1 (centres undefined)	40	23µM*	10%	11%	15µM*
O=C(Cc1ccc(S(=O)(=O)N2CCCCC2)cc1)NCc1ccc(Cl)cc1	0	29µM*	-8%	-2%[9.24 µM]	-24%
CN(C(=O)Cn1cc(C#N)c2ccccc21)c1ccccc1	9	-18%	6%	-2%	-18%
O=C(CCCc1ccccn1)c1cccc2ccccc12	-4	-20%	-4%	-1%	-30%
COc1ccc(C(=O)Nc2nc3ccccc3[nH]2)cc1OC	-12	-21%	?	3%	-23%
c1nc(N2CCOCC2)c2cc(-c3ccoc3)ccc2n1	nt	8.2µM*	nt	nt	?
O=C(COC(=O)c1ccccc1Br)NC(=O)NCc1ccccc1	-13	-4%	13%	0%[9.24 µM]	13%
CC1(c2ccc(Cl)cc2)NC(=O)CS1 (centres undefined)	0	8%	-18%	-18%	12%
Cc1cn2c(=O)cc(COc3cccc(NC(=O)c4ccc(C(C)(C)C)cc4)c3)nc2s1	nt	16µM*	nt	nt	16µM*
O=C(CN1CCCc2ccccc21)Nc1cc(S(=O)(=O)N2CCCC2)ccc1Cl	-4	18µM*	2%	-1%	?

Screening data deposited in PubChem BioAssay by National Center for Advancing Translational Sciences (NCATS).
